# Experimental data published in PubChem BioAssay (NCI).
# About 83,000 compounds went through this panel and 20% of them were active in at least one assay; those are over-represented in the sample as a whole.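 Growth was measured after 48 h exposure to one concentration of compound in 96-well plates. Values under 10 count as active.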 A number with no mark means an inactive call. The source made the active and inactive calls.
# What was measured:
# Assay in all cases: NCI-60 one-dose screen, 48 h (100 = growth as untreated, 0 = no growth, -100 = all killed)
# Details in all cases: 10 µM unless noted
# [1] = tested on: NCI-H23 lung
# [2] = tested on: NCI-H226 lung
# [3] = tested on: NCI-H322M lung
# [4] = tested on: HOP-62 NSCLC
# [5] = tested on: NCI-H460 lung
# [6] = tested on: HOP-92 NSCLC
# [7] = tested on: NCI-H522 lung
# [8] = tested on: A549/ATCC NSCLC
# [9] = tested on: 786-0 renal
# [10] = tested on: COLO 205 colon
# [11] = tested on: DU-145 prostate
# [12] = tested on: K-562 leukemia
# [13] = tested on: MALME-3M melanoma
# [14] = tested on: MDA-MB-231 breast
# [15] = tested on: RXF 393 renal
# [16] = tested on: SF-268 CNS
# [17] = tested on: SF-295 CNS
# [18] = tested on: SF-539 CNS
# [19] = tested on: M14 melanoma
# [20] = tested on: UACC-257 melanoma
SMILES,growth [1],growth [2],growth [3],growth [4],growth [5],growth [6],growth [7],growth [8],growth [9],growth [10],growth [11],growth [12],growth [13],growth [14],growth [15],growth [16],growth [17],growth [18],growth [19],growth [20]
COC(=O)[C@]12CC[C@@H](C)[C@H](C)[C@@H]1C1=CC[C@@H]3[C@@](C)(CC#N)C4=C(C[C@@]3(C)[C@]1(C)CC2)OC[C@]4(C)C=O,-10.1% (active),-37% (active),10.4%,-23.6% (active),-57.1% (active),2.68% (active),-6.43% (active),-73.6% (active),-19.3% (active),-94% (active),5.07% (active),5.97% (active),-16.9% (active),-8.99% (active),-85.1% (active),3.69% (active),-30.6% (active),-38.4% (active),-1.53% (active),–
O=c1c(CNc2ccc(S(=O)(=O)Nc3nccs3)cc2)coc2ccccc12,110%,96.1%,87.6%,98.7%,102%,80.1%,82.8%,95.5%,103%,119%,110%,92.2%,99.7%,98.8%,103%,113%,–,107%,104%,106%
c1ccc(-c2nc(Nc3ccc(-c4nc5ccccc5[nH]4)cc3)nc(N3CCOCC3)n2)cc1,-59.1% (active),-19.3% (active),-0.466% (active),-64.5% (active),-67.3% (active),-66.3% (active),-68.2% (active),-68.4% (active),-88.9% (active),-68.8% (active),-27.8% (active),-30.1% (active),-77.3% (active),-63.3% (active),-75.1% (active),-43.4% (active),-76.4% (active),-76.8% (active),-80.7% (active),–
COc1cc2[nH]c(C(=O)c3cc(OC)c(OC)c(OC)c3)c(N)c2cc1C#CCO,35.7%,27.9%,43.6%,28.3%,7.9% (active),21.6%,-6.03% (active),33%,40.8%,-35.8% (active),12.2%,7.65% (active),31.7%,39%,1.88% (active),32.5%,–,-35% (active),7.42% (active),71.2%
COc1cccc(-c2nn(-c3ccccc3)cc2-c2ccnc(NCCCNS(=O)(=O)c3ccccc3)c2)c1,44.3%,35.1%,59.3%,64.3%,31.8%,18.9%,31.1%,35.8%,43.2%,17.1%,52%,9.59% (active),68.7%,20.6%,36.4%,47.1%,16.8%,57.5%,29.9%,–
CCCCCCCC(=O)SCC/C=C/[C@@H]1CC(=O)NCc2cccc(n2)CN(Cc2ccc(Cl)cc2)CC(=O)N[C@@H](C(C)C)C(=O)O1,19.5%,16.1%,8.85% (active),8.04% (active),11.9%,-16.5% (active),29.6%,2.92% (active),14.4%,-40.4% (active),20.6%,9.09% (active),25.1%,-1.33% (active),-20.4% (active),18%,-68.2% (active),14.7%,8.96% (active),–
COc1ccc(-c2nc3ccccn3c2-c2nc3ccc(Cl)cc3[nH]2)cc1,98.3%,90.1%,103%,114%,98.8%,85%,73.9%,92.5%,97.6%,110%,107%,54.6%,109%,95.2%,95.8%,112%,–,98.9%,103%,94.2%
O=S(=O)(NCCNc1cc(-c2cn(-c3ccccc3)nc2-c2cccc(O)c2)ccn1)c1ccc(F)cc1,33.6%,45.1%,58.7%,48%,22.9%,35.7%,4.98% (active),26.9%,-9.01% (active),-49.3% (active),55.3%,1.3% (active),14.5%,-9.05% (active),35%,40.4%,10.4%,44.4%,14.2%,–
Nc1c(C(=O)Nc2c(Cl)cccc2Cl)sc2nc3c(cc12)CCCC3,84.1%,91.4%,94%,50.1%,66.4%,89.2%,62.8%,66.5%,103%,70.3%,88.4%,14.8%,59.2%,82.5%,87.9%,80.9%,75.8%,75.8%,46.6%,–
CCCCCCCC(=O)SCC/C=C/[C@@H]1CC(=O)NCc2cccc(n2)CN(Cc2ccc3ccccc3c2)CC(=O)N[C@@H](C(C)C)C(=O)O1,45.7%,67.5%,40%,24%,27.6%,18.2%,66.1%,35.3%,72.1%,33.7%,51.4%,13.8%,8.13% (active),27.3%,20.3%,61.1%,9.4% (active),59.1%,28.4%,–
CC(C)(C)c1ccc(OP(=S)(N/N=C/c2ccccc2O)Oc2ccc(C(C)(C)C)cc2)cc1,58.1%,58.6%,76.3%,91.7%,87%,70.6%,12.1%,56.7%,68.6%,79.7%,92%,59%,86.8%,63.5%,87.3%,69.8%,–,66.8%,77.7%,59.8%
C[C@]12CC[C@@H]3c4ccc(O)cc4CC[C@H]3[C@@H]1C[C@H](O)[C@@H]2O,91.2%,85%,88.7%,94.2%,95.2%,99.2%,98.3%,97.9%,106%,102%,94.9%,118%,95.8%,94.4%,86.9%,89.8%,92.5%,92.1%,90.9%,–
COc1cccc(-c2nn(-c3ccccc3)cc2-c2ccnc(NCCNS(=O)(=O)c3ccc(C(F)(F)F)cc3)c2)c1,17.1%,34.8%,45.1%,35.6%,11.4%,-10.9% (active),1.9% (active),14.2%,3.75% (active),-73.5% (active),46.6%,3.79% (active),-17.9% (active),6.28% (active),-22.2% (active),36%,3.05% (active),2.91% (active),13.6%,–
Cn1c(=O)c2c(ncn2CC(=O)Nc2ccc(S(N)(=O)=O)cc2)n(C)c1=O,104%,105%,107%,94.8%,108%,90.1%,86.7%,88.3%,94.9%,105%,107%,97.4%,118%,105%,106%,101%,103%,96.3%,97.1%,–
O=C1NC(=Nc2ccc(S(=O)(=O)Nc3nccs3)cc2)S/C1=C\c1coc2ccccc2c1=O,100%,97.8%,101%,99.5%,101%,95.3%,103%,99.7%,111%,113%,121%,93.8%,109%,105%,105%,123%,–,96.2%,105%,105%
Cc1[c-]onc1C.Cc1[c-]onc1C.[Ag].[Ag].[NH-]S(=O)(=O)c1ccc(N=Nc2cc(N=Nc3ccc(S([NH-])(=O)=O)cc3)c3c(NC(=O)C(Cl)Cl)cccc3c2OC(=O)C(Cl)Cl)cc1,94.8%,94.8%,96%,84.7%,57.3%,6.01% (active),-85.7% (active),80.5%,104%,-46.9% (active),70.5%,59.7%,7.7% (active),45.8%,89.2%,84.5%,–,92.8%,103%,78.5%
